Measurements as given in PubChem BioAssay (EPA / NIEHS).
“And” between values parts separate entries of the source, which are not always exact repeats. Equal values may be shown once. More than one record can exist for a structure, and the calls need not agree. The source made the active and inactive calls. The calls were made as follows: active = hit-call score of the fitted dose curve at least 0.9, where 1 is the maximum; inactive = score below 0.9.

What follows are compounds tested on Eotaxin 3, CCL26 (gene 10344) (assay: BSK_BF4T_Eotaxin3: BioMAP Diversity Plus: BF4T Assay for Eotaxin 3 Biomarker Activity (AID 2284258)). Conditions: primary human bronchial epithelial cells with fibroblasts.
Description: BSK_BF4T is a cell-based, multiplexed-readout assay that uses bronchial epithelial cells and dermal fibroblasts, a human vascular primary cell, with measurements taken at 24 hours after chemical dosing in a microplate: 96-well plate.BSK_BF4T_Eotaxin3 is an assay component measured in the BSK_BF4T assay. It measures Eotaxin-3 antibody related to regulation of gene expression using ELISA technology.Data from the assay component BSK_BF4T_Eotaxin3 was analyzed at the endpoint, BSK_BF4T_Eotaxin3, in the positive analysis fitting direction relative to DMSO as the negative control and baseline of activity. Using a type of binding reporter, gain or loss-of-signal activity can be used to understand protein changes. To generalize the intended target to other relatable targets, this assay endpoint is annotated to the 'cytokine' intended target family, where the subfamily is 'chemotactic factor'.
The levels of cell surface (or secreted, indicated by the prefix "s") biomarker endpoints were measured by ELISA. Overt cytotoxicity to cells in confluent adherent cultures (all systems other than the BT system) was assessed by measuring total protein levels using sulforhodamine B (SRB) staining in parallel cultures at the time of biomarker measurements, indicated as SRB endpoints. For proliferation assays for adherent cell types, individual cell types are cultured at sub-confluence and relative cell numbers quantified by SRB staining at time points optimized for each system (48 h: 3C and CASM3C systems; 72 h: BT and HDF3CGF systems; 96 h: SAg system). SRB was performed by staining cells with 0.1% SRB after fixation with 10% TCA and reading wells at 560 nm.Viability and proliferation of PBMC (T cells) was quantified by Alamar Blue reduction for the SAg and BT systems. For PBMC viability (referred to as PBMC Cytotoxicity within the assay endpoint names), cells were plated (75,000/well in a 96-well plate) and then chemical samples added for 1 h before addition of activators, SEB and TSST-1 (20 ng/mL final concentration each). Cells were incubated for 90 h. Then, Alamar Blue (20 uL/well) (Invitrogen, Cat DAL1100) was added for 6 h, and the plates were read with a fluorescence microplate reader at 546/580 nm (excitation/emission). For PBMC proliferation, cells were plated and activated as above but incubated for only 16 h prior to addition of Alamar Blue. Plates were read after 6 h.

| Compound | outcome | AC50 |
| --- | --- | --- |
| OCC(F)(F)C(F)(F)C(F)(F)C(F)(F)C(F)(F)C(F)(F)CO | inactive | – |
| NCC(F)(F)C(F)(F)C(F)(F)C(F)(F)C(F)(F)C(F)(F)C(F)(F)C(F)(F)F | inactive | – |
| OCC(F)(F)C(F)(F)C(F)(F)CO | inactive | – |
| NCC(F)(F)C(F)(F)C(F)(F)C(F)(F)C(F)(F)C(F)(F)F | inactive | – |
| C=CC(=O)OCC(F)(F)C(F)(F)C(F)(F)COC(=O)C=C | – | 14.8 µM (active) and 17 µM (active) |
| FC(F)(F)C(F)(F)C(F)(F)C(F)(F)C(F)(F)C(F)(F)CC[Si](Cl)(Cl)Cl | inactive | – |
| O=S(=O)(OCC(F)(F)F)C(F)(F)C(F)(F)C(F)(F)C(F)(F)F | inactive | – |
| NC(=O)C(F)(F)C(F)(F)C(F)(F)C(F)F | inactive | – |
| CNS(=O)(=O)C(F)(F)C(F)(F)C(F)(F)C(F)(F)C(F)(F)C(F)(F)C(F)(F)C(F)(F)F | – | 3.88 µM (active) and 220 nM (active) |
| OCCCCC(F)(F)C(F)(F)C(F)(F)C(F)(F)F | inactive | – |
| O=C(O)C(F)(F)C(F)(F)C(F)(F)OC(F)(F)F | inactive | – |
| O=C(O)C(F)(F)C(F)(F)C(F)(F)OC(F)(C(F)(F)F)C(F)(F)F | inactive | – |
| O=C(O)C(F)(F)C(F)(F)C(F)(F)C(F)(F)C(F)(F)C(F)(F)C(F)F | inactive | – |
| C=CC(=O)OCCC(F)(F)C(F)(F)C(F)(F)C(F)(F)F | inactive | – |
| CCN(CCO)S(=O)(=O)C(F)(F)C(F)(F)C(F)(F)C(F)(F)C(F)(F)C(F)(F)C(F)(F)C(F)(F)F | inactive | – |
| O=C(F)C1(F)C(F)(F)C(F)(F)C(F)(F)C(F)(F)C1(F)F | inactive | – |
| OCC(O)CC(F)(F)C(F)(F)C(F)(F)C(F)(F)F (stereo not given) | inactive | – |
| NS(=O)(=O)C(F)(F)C(F)(F)C(F)(F)C(F)(F)C(F)(F)C(F)(F)F | inactive | – |
| FC(F)(F)C(F)(F)C(F)(F)C(F)(F)C(F)(F)C(F)(F)C(F)(F)CCI | inactive | – |
| OCC(F)(F)C(F)(F)C(F)(F)C(F)(F)C(F)(F)C(F)(F)C(F)(F)C(F)(F)CO | – | 15.3 µM (active) and 16.6 µM (active) |

| Compound | outcome | AC50 |
| --- | --- | --- |
| NC(=O)C(F)(F)C(F)(F)C(F)(F)C(F)(F)C(N)=O | inactive | – |
| OCCCC(F)(F)C(F)(F)C(F)(F)C(F)(F)C(F)(F)C(F)(F)C(F)(F)C(F)(F)F | – | 24.7 µM (active) and 24.9 µM (active) |
| O=C(Cl)C(F)(F)C(F)(F)C(F)(F)C(F)(F)C(F)(F)C(F)(F)C(F)(F)F | inactive | – |
| NC(O)(C(F)(F)F)C(F)(F)F | inactive | – |
| CN(C(=O)C(F)(F)C(F)(F)C(F)(F)F)[Si](C)(C)C | inactive | – |
| O=C(O)C(F)(F)C(F)(F)C(F)(F)C(=O)O | inactive | – |
| O=S(=O)(O)CCC(F)(F)C(F)(F)C(F)(F)C(F)(F)C(F)(F)C(F)(F)C(F)(F)C(F)(F)F | – | 15.1 µM (active) and 8.3 µM (active) |
| NC(=O)C(F)(F)C(F)(F)C(F)(F)F | inactive | – |
| O=S(=O)(O)CCC(F)(F)C(F)(F)C(F)(F)C(F)(F)F | inactive | – |
| O=C(O)C(F)(F)OC(F)(F)C(F)(F)OC(F)(F)C(F)(F)OC(F)(F)F | inactive | – |
| O=C(O)CCC(F)(F)C(F)(F)C(F)(F)C(F)(F)C(F)(F)C(F)(F)C(F)(F)F | inactive | 726 nM (active) |
| OC(O)C(F)(F)C(F)(F)F | inactive | – |
| OCC(O)CC(F)(F)C(F)(F)C(F)(F)C(F)(F)C(F)(F)C(F)(F)C(F)(F)C(F)(F)F (stereo not given) | inactive | – |
| O=C(Cl)C(F)(F)C(F)(F)C(F)(F)C(F)(F)C(F)(F)C(F)(F)F | inactive | – |
| O=C(O)CCC(F)(F)C(F)(F)C(F)(F)F | inactive | – |
| O=S(=O)(Cl)C(F)(F)C(F)(F)C(F)(F)C(F)(F)C(F)(F)C(F)(F)C(F)(F)C(F)(F)F | – | 28.3 µM (active) and 19.5 µM (active) |
| CCOC(=O)CC(=O)C(F)(F)C(F)(F)F | inactive | – |
| NC(=O)C(F)(F)C(F)(F)C(F)(F)C(F)(F)C(F)(F)C(F)(F)C(F)(F)F | inactive | – |
| CO[Si](C)(CCC(F)(F)C(F)(F)C(F)(F)C(F)(F)C(F)(F)C(F)(F)F)OC | inactive | – |
